Results reported in PubChem BioAssay (NCATS).
Inconclusive results are not listed. Activity calls are given as the source filed them. Calls follow the shape of the dose curve; as a rule, active = well fitted curve in the direction sought with a large enough effect; inconclusive = small, poorly fitted or top-dose-only effect, or another doubt; inactive = no such curve, though single readings can be large; an effect the other way counts as inactive or inconclusive.

How the values were obtained:
[1] = target: Glutathione peroxidase 1 (Homo sapiens) (UniProt P07203); test: Primary qHTS Assay for Inhibitors of Recombinant Selenoprotein Glutathione Peroxidase 1 (GPX1) (AID 1845191); also: nearly all actives have a fitted effect of over 65% in size; as to activity, negative = inhibition: % is scaled to controls: 0 for no effect and ±100 for the full control effect
Sequence of Glutathione peroxidase 1 (Homo sapiens) (P07203 whole entry, looked up): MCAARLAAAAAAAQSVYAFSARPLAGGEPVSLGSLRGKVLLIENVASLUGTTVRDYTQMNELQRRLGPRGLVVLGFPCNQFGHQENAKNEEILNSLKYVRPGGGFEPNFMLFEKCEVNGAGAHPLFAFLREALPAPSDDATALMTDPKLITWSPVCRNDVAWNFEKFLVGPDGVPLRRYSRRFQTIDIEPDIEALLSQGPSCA
Method in brief: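 Recombinant GPX1 (10 nM final) was preincubated with compound for 30 min at room temperature, then reacted with 1 mM GSH, 0.5 mM CHP, 0.5 mM NADPH and 100 nM glutathione reductase; NADPH fluorescence (340/450 nm) was read at 0 and 15 min.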

[2] = target: Phospholipid hydroperoxide glutathione peroxidase GPX4 (Homo sapiens) (UniProt P36969); test: Primary qHTS Assay for Inhibitors of Recombinant Selenoprotein Glutathione Peroxidase 4 (GPX4) (AID 1845192); also: nearly all actives have a fitted effect of over 65% in size
Sequence of Phospholipid hydroperoxide glutathione peroxidase GPX4 (Homo sapiens) (P36969 whole entry, looked up): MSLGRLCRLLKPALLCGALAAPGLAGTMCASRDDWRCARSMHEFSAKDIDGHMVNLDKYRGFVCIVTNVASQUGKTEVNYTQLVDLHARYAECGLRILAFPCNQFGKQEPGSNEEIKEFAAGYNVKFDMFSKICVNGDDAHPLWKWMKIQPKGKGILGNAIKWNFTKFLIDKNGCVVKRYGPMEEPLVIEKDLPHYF
Method in brief: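 GR-coupled readout: 100 nM GR, 1 mM GSH, 0.5 mM NADPH; NADPH fluorescence (ex 340/em 450 nm) read at t=0 and after 15 min RT. GPX4 200 nM, preincubated 30 min with compound; substrate 0.5 mM CHP.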

[3] = target: Luciferin 4-monooxygenase (Photinus pyralis) (UniProt P08659); test: Primary firefly luciferase (FLuc) qHTS assay for identification of artifact compounds. (AID 1845220); also: nearly all actives have a fitted effect of over 60% in size
Method in brief: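 In this counter-screen for luciferase artifacts, test compounds met substrate (10 uM each luciferin and ATP) before 10 nM enzyme started the reaction. Light output was measured 5 min later.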

[4] = test system: Nanoluciferase (engineered Oplophorus gracilirostris luciferase); test: Primary Nanoluciferase (NLuc) qHTS assay for identification of artifact compounds. (AID 1845222);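 also: NLuc secreted into diluted conditioned medium of S16 cells; series mostly up to about 54 µM; 0% = DMSO and -100% = no enzyme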
Method in brief: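 Using secreted nanoluciferase in S16 culture medium (0.22 um filtered, 1:55 dilution), compounds were preincubated 15 min at RT. Signal was generated with Nano-Glo reagent (1:100) over 5 min.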

[5] = Primary redox qHTS assay for identification of artifact compounds. (AID 1845223);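 also: 0% = DMSO and 100% = reference compound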
Method in brief: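 Amplex Red (25 uM) and HRP (250 mU/mL) in HBSS, with compounds for 15 min, then 250 uM DTT for 30 min, room temperature, dark. Fluorescence 525/598 nm read; normalized to DMSO and 10 uM DA3003; Hill fit.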

C=C[C@H]1[C@H](O[C@@H]2O[C@H](CO)[C@@H](O)[C@H](O)[C@H]2O)OC=C(C(=O)OC)[C@H]1CCO
inactive: Potency [1] | Potency [2] | Potency [3] | Potency [4] | Potency [5]

Cc1ccc(C)c(NC(=O)CNS(=O)(=O)c2ccc3[nH]c(=O)oc3c2)c1
inactive: Potency [1] | Potency [2] | Potency [3] | Potency [4] | Potency [5]

CC(O)CCc1ccc(O[C@@H]2O[C@H](CO)[C@@H](O)[C@H](O)[C@H]2O)cc1 (stereo not given in full)
inactive: Potency [1] | Potency [2] | Potency [3] | Potency [4] | Potency [5]

COC(=O)C1=COC(O[C@@H]2O[C@H](CO)[C@@H](O)[C@H](O)[C@H]2O)C2C(C)C(=O)CC12 (stereo not given in full)
inactive: Potency [1] | Potency [2] | Potency [3] | Potency [4] | Potency [5]

C/C(CO)=C1/CCC23COC(C2)C(O)(C(=O)O)CCC13 (stereo not given)
inactive: Potency [1] | Potency [2] | Potency [3] | Potency [4] | Potency [5]

O=C(c1ccc(Cl)c([N+](=O)[O-])c1)N1CCN(c2ccccc2F)CC1
inactive: Potency [1] | Potency [2] | Potency [3] | Potency [4] | Potency [5]

CC/C=C\[C@H](O)[C@H](O)C1=C(C)C(=O)[C@]2(O1)C(=O)N[C@@](O)(C(=O)c1ccccc1)[C@@H]2O
inactive: Potency [1] | Potency [2] | Potency [3] | Potency [4] | Potency [5]

COc1cc(/C=C/C(=O)O[C@@H]2C[C@](O)(C(=O)O)C[C@@H](O)[C@H]2O)ccc1O
inactive: Potency [1] | Potency [2] | Potency [3] | Potency [4] | Potency [5]

C[C@H]1[C@@H](O)[C@H](O)C2[C@]3(C)C([C@@H](O)[C@H]4OC(=O)[C@@H]1[C@@]24C)[C@](C)(O)C=C[C@H]3O[C@@H]1O[C@H](CO)[C@@H](O)[C@H](O)[C@H]1O (stereo not given in full)
inactive: Potency [1] | Potency [2] | Potency [3] | Potency [4] | Potency [5]

COC(=O)C1(O)C(OC(C)=O)CCC2C3(CC(c4ccoc4)OC3=O)C(C)=CCC21C(=O)OC (stereo not given)
inactive: Potency [1] | Potency [2] | Potency [3] | Potency [4] | Potency [5]

CC(=O)/C=C/C1(O)C(C)(C)CC(O)CC1(C)O (stereo not given)
inactive: Potency [1] | Potency [2] | Potency [3] | Potency [4] | Potency [5]

Cc1occc1C(=O)n1ccnc1
inactive: Potency [1] | Potency [2] | Potency [3] | Potency [4] | Potency [5]

COC(=O)[C@]1(C)CCC[C@@]2(C)C(=O)CC[C@H]3C(=O)C=C(CC[C@@H]21)C3O (stereo not given in full)
inactive: Potency [1] | Potency [2] | Potency [3] | Potency [4] | Potency [5]

O=C(Nc1cc(-c2ccccc2)nn1-c1ccccc1F)c1ccc([N+](=O)[O-])cc1
inactive: Potency [1] | Potency [2] | Potency [3] | Potency [4] | Potency [5]

C/C=C(\C)C(=O)OCC1OC(OC2OC(CO)C(O)C(O)C2O)C(O)C(O)C1O (stereo not given)
inactive: Potency [1] | Potency [2] | Potency [3] | Potency [4] | Potency [5]

CC1=CC(=O)C(=C(C)C)CC2C(C)(O)CCC12O (stereo not given)
inactive: Potency [1] | Potency [2] | Potency [3] | Potency [4] | Potency [5]

COc1cc(C[C@@]2(O)CO[C@@H](c3ccc(O[C@@H]4O[C@H](CO)[C@@H](O)[C@H](O)[C@H]4O)c(OC)c3)[C@H]2CO)ccc1O
inactive: Potency [1] | Potency [2] | Potency [3] | Potency [4] | Potency [5]

C=C(CO)C(=O)O[C@H]1C[C@@]23O[C@@H]2CC/C(=C/[C@H]2OC(=O)C(=C)[C@H]12)CO[C@H]3O
inactive: Potency [1] | Potency [2] | Potency [3] | Potency [4] | Potency [5]

CC/C=C\CC1C(CC(=O)O)CCC1OC1OC(CO)C(O)C(O)C1O (stereo not given)
inactive: Potency [1] | Potency [2] | Potency [3] | Potency [4] | Potency [5]

COC(=O)[C@@H](NC(=O)[C@H](CC(C)C)NC(=O)N(Cc1ccccc1)C[C@@H](O)[C@H](Cc1ccccc1)NC(=O)OC(C)(C)C)C(C)C
inactive: Potency [1] | Potency [2] | outcome [3] inactive [at 11.6 µM] | activity, negative = inhibition [4] -4.83% [at 11.6 µM] | redox activity (% of DA3003) [5] 19.1% [at 11.5 µM]
